Results taken from PubChem BioAssay (EPA / NIEHS).
Records with an inconclusive call do not appear. Active and inactive are the calls of the source. Rule for the calls, unless noted: active = hit-call score of the fitted dose curve at least 0.9, where 1 is the maximum; inactive = score below 0.9.

What was measured:
[1] = APR_HepG2_CellCycleArrest_1hr: Apredica 1-hour HepG2 Assay for Cell Cycle Arrest (AID 2282666); conditions: high-content imaging, actives raise or lower the signal
Procedure, shortened: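 HepG2 cells exposed for 1 h to 0.39–200 uM compound (0.5% DMSO). Fixed, Hoechst-stained nuclei imaged by ArrayScan; DNA content quantified by Cell Cycle analysis; bidirectional fit against DMSO.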

[2] = ACEA_ER_80hr: ACEA Biosciences xCELLigence Real-Time Cell Analysis on Estrogen Receptor Agonism for Proliferation (AID 2282667; active = hit-call score of the fitted dose curve at least 0.9, where 1 is the maximum); conditions: T47D proliferation, impedance (xCELLigence), 80 h
Procedure, shortened: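 Cell-growth kinetics were measured by impedance in T47D cells treated continuously with compound (top 100 uM final, 1:4 steps, 8 points). Activity at 80 h was scored as signal gain over the DMSO baseline.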

[3] = APR_HepG2_MicrotubuleCSK_1hr: Apredica 1-hour HepG2 Assay for Microtubule CSK Stabilty (AID 2282669); conditions: HepG2 microtubule cytoskeleton imaging, actives raise or lower the signal
Procedure, shortened: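 HepG2 cells exposed 1 h to 0.39–200 uM compound (0.5% DMSO, duplicates), then formaldehyde-fixed, permeabilized and immunostained for alpha-tubulin with Hoechst nuclei. Imaged by ArrayScan high-content analysis; bidirectional fit versus DMSO.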

[4] = APR_HepG2_p53Act_1hr: Apredica 1-hour HepG2 Assay for p53 Activation (AID 2282671); conditions: high-content imaging, actives raise or lower the signal
Procedure, shortened: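 HepG2 cells treated 1 h with compound at 0.39–200 uM (10 concentrations, duplicate) in 0.5% DMSO. Formaldehyde-fixed, permeabilised cells immunostained for p53 with Hoechst 33342; high-content imaging, bidirectional fit versus DMSO.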

[5] = APR_HepG2_MitoticArrest_1hr: Apredica 1-hour HepG2 Assay for Mitotic Arrest (AID 2282672); conditions: high-content imaging, actives raise or lower the signal
Procedure, shortened: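 HepG2 cells exposed 1 hr to compounds at 0.39–200 uM (0.5% v/v DMSO final), then fixed in 3.7% formaldehyde and immunostained for phospho-histone H3 with Hoechst 33342. Mitotic arrest scored by automated fluorescence imaging, fitted bidirectionally versus DMSO.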

[6] = APR_HepG2_P-H2AX_1hr: Apredica 1-hour HepG2 Assay for H2AX Phosphorylation (AID 2282673); conditions: high-content imaging, actives raise or lower the signal
Procedure, shortened: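 HepG2 dosed 1 hr at 0.39-200 uM (0.5% DMSO final), duplicate. Fixed in 3.7% formaldehyde, Triton permeabilized, immunostained for phospho-histone H2A.x (1:200) with Hoechst 33342; ArrayScan 20x imaging, bidirectional fit vs DMSO.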

[7] = APR_HepG2_MitoMembPot_1hr: Apredica 1-hour HepG2 Assay for Mitochondrial Membrane Potential (AID 2282675); conditions: imaging, actives raise or lower the signal
Procedure, shortened: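 HepG2 cells dosed 1 hour with 0.39–200 uM compound in duplicate, 0.5% DMSO final. MitoTracker Red CMXRos (250 nM, 30 min) loaded before formaldehyde fixation; fluorescence quantified by high-content imaging, bidirectional fitting versus DMSO.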

[8] = APR_HepG2_CellCycleArrest_24hr: Apredica 24-hour HepG2 Assay for Cell Cycle Arrest (AID 2282905); conditions: imaging, actives raise or lower the signal;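 note: cell cycle arrest scored as ratio of 2N to 4N nuclear DNA content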
Procedure, shortened: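 Cell cycle arrest is scored from nuclear DNA content measured by high-content imaging of Hoechst 33342-stained HepG2 cells following 24-hour treatment at ten concentrations up to 200 uM, with DMSO as baseline.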

[9] = APR_HepG2_StressKinase_1hr: Apredica 1-hour HepG2 Assay for Stress Kinase (AID 2282906); conditions: HepG2 stress kinase (phospho-c-Jun) imaging, actives raise or lower the signal
Procedure, shortened: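 HepG2 cells dosed 0.39-200 uM (0.5% DMSO) for 1 h, then formaldehyde-fixed. Stress kinase read by phospho-c-Jun immunofluorescence using high-content imaging; bidirectional fit vs DMSO.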

[10] = APR_HepG2_NuclearSize_24hr: Apredica 24-hour HepG2 Assay for Nuclear Size (AID 2282907); conditions: high-content imaging, actives raise or lower the signal
Procedure, shortened: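 Compounds in DMSO (final 0.5%) were added to human HepG2 hepatoma cells at ten concentrations up to 200 uM for 24 hr. Fixed nuclei were stained with Hoechst 33342, and nuclear diameter was quantified from automated images.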

[11] = APR_HepG2_CellLoss_24hr: Apredica 24-hour HepG2 Assay for Cell Loss (AID 2282908); conditions: high-content imaging;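 for AC50: fit in both directions so a hit may be cell loss or gain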
Procedure, shortened: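 Cell number is quantified by fluorescence imaging of Hoechst 33342-stained nuclei following dosing at 0.39–200 uM in 0.5% DMSO. Curves are fitted in both directions from the DMSO baseline.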

[12] = APR_HepG2_MicrotubuleCSK_24hr: Apredica 24-hour HepG2 Assay for Microtubule CSK Stabilty (AID 2282909); conditions: HepG2 microtubule cytoskeleton imaging, actives raise or lower the signal
Procedure, shortened: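 Steps: dose HepG2 for 24 h (0.39–200 uM, 0.5% DMSO); fix 30 min in 3.7% formaldehyde at room temperature; permeabilize; stain alpha-tubulin 60 min; image microtubule cytoskeleton at 20x. Signal change fitted in both directions relative to DMSO.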

[13] = APR_HepG2_MitoMembPot_24hr: Apredica 24-hour HepG2 Assay for Mitochondrial Membrane Potential (AID 2282911); conditions: imaging, actives raise or lower the signal
Procedure, shortened: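 Human hepatoma HepG2 cultures received ten compound concentrations up to 200 uM for 24 hr. Membrane-potential dye signal, captured by automated fluorescence microscopy, was scored for gain or loss against DMSO controls.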

[14] = APR_HepG2_MitoMass_24hr: Apredica 24-hour HepG2 Assay for Mitochondrial Mass (AID 2282912); conditions: high-content imaging, actives raise or lower the signal
Procedure, shortened: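 The liver line HepG2 was dosed in duplicate across a 0.39–200 uM series, with final DMSO held at 0.5% v/v, and harvested at 24 hr. High-content imaging measured mitochondrial dye staining.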

[15] = APR_HepG2_p53Act_24hr: Apredica 24-hour HepG2 Assay for p53 Activation (AID 2282913); conditions: high-content imaging, actives raise or lower the signal;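 note: p53 protein immunofluorescence averaged per cell in HepG2 with Hoechst nuclei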
Procedure, shortened: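 Automated fluorescence imaging quantifies p53 immunostaining in HepG2 cells after a 24 hr exposure (0.39–200 uM, duplicate, 0.5% DMSO). Nuclei are located by Hoechst 33342 staining.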

[16] = APR_HepG2_CellCycleArrest_72hr: Apredica 72-hour HepG2 Assay for Cell Cycle Arrest (AID 2282914); conditions: high-content imaging, actives raise or lower the signal
Procedure, shortened: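 Cell cycle arrest in HepG2 was scored from nuclear DNA content after 72 hr compound treatment (0.39–200 uM). Activity, either gain or loss, was fitted against the DMSO baseline.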

[17] = APR_HepG2_MitoMass_1hr: Apredica 1-hour HepG2 Assay for Mitochondrial Mass (AID 2282674); conditions: high-content imaging, actives raise or lower the signal
Procedure, shortened: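 HepG2 cells dosed 1 hr with 0.39-200 uM compound (0.5% DMSO), duplicate wells. Mitochondria stained with 250 nM MitoTracker Red CMXRos for 30 min before formaldehyde fixation, imaged at 20x by ArrayScan; bidirectional fit versus DMSO.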

[18] = APR_HepG2_MitoticArrest_24hr: Apredica 24-hour HepG2 Assay for Mitotic Arrest (AID 2282910); conditions: high-content imaging, actives raise or lower the signal
Procedure, shortened: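 Compounds are dosed onto HepG2 cells across ten concentrations up to 200 uM for 24 hr. Cells are then fixed in 3.7% formaldehyde, permeabilised, and labelled for phospho-histone H3 and nuclei; images are scored by cell cycle analysis and fitted bidirectionally relative to DMSO.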

[19] = APR_HepG2_NuclearSize_1hr: Apredica 1-hour HepG2 Assay for Nuclear Size (AID 2282670); conditions: high-content imaging, actives raise or lower the signal
Procedure, shortened: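 HepG2 cells dosed 1 hr with 0.39–200 uM compound (0.5% DMSO), formaldehyde-fixed, Hoechst 33342-stained and imaged at 20x; nuclear diameter from nuclear stain, fitted bidirectionally against DMSO.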

[20] = APR_HepG2_CellLoss_1hr: Apredica 1-hour HepG2 Assay for Cell Loss (AID 2282668); conditions: high-content imaging;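 note: curves fitted both ways against DMSO so gain or loss of cells counts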
Procedure, shortened: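 HepG2 cells were treated for 1 h with compound at 0.39–200 uM, in duplicate, in 0.5% DMSO. After formaldehyde fixation, Hoechst 33342-stained nuclei were imaged on an ArrayScan to count cells. Data were fitted bidirectionally versus DMSO.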

Measured: AC50

O=P(O)(O)CCCl
inactive: [2] | [3] | [4] | [5] | [6] | [7] | [8] | [9] | [10] | [11] | [12] | [13] | [14] | [15] | [16]
active: [1] 0.0713 µM

OC(c1ccc(Cl)cc1)(c1ccc(Cl)cc1)C(Cl)(Cl)Cl
active: [4] 109 µM | [6] 90.1 µM | [7] 34.2 µM | [9] 30.9 µM | [10] 74.1 µM | [11] 43.1 µM | [15] 112 µM
inactive: [1] | [2] | [17] | [8] | [12] | [13] | [14] | [16]

CC1(C)CCC(=Cc2ccc(Cl)cc2)C1(O)Cn1cncn1 (configuration not stated)
inactive: [1] | [2] | [4] | [6] | [17] | [7] | [9] | [10] | [11] | [12] | [18] | [13] | [14] | [15] | [16]
active: [8] 117 µM

N#Cc1c(Cl)cccc1Cl
inactive: [1] | [2] | [3] | [4] | [6] | [17] | [7] | [8] | [9] | [10] | [11] | [12] | [18] | [13] | [14] | [15] | [16]

CC(C)N1C(=O)N(c2ccccc2)CSC1=NC(C)(C)C
inactive: [1] | [3] | [19] | [4] | [6] | [17] | [9] | [10] | [13] | [14] | [15] | [16]
active: [7] 114 µM | [8] 97.8 µM | [11] 115 µM | [12] 76.6 µM | [18] 114 µM

Cc1c(COC(=O)[C@@H]2[C@H](/C=C(\Cl)C(F)(F)F)C2(C)C)cccc1-c1ccccc1
inactive: [1] | [20] | [4] | [5] | [6] | [7] | [8] | [9] | [10] | [11] | [12] | [18] | [13] | [14] | [15] | [16]

COP(=S)(OC)Oc1ccc([N+](=O)[O-])c(C)c1
inactive: [1] | [2] | [20] | [19] | [4] | [5] | [6] | [17] | [7] | [8] | [9] | [10] | [11] | [12] | [18] | [13] | [14] | [15] | [16]

CCCC(=NOCC)C1=C(O)CC(CC(C)SCC)CC1=O (configuration not stated)
inactive: [1] | [2] | [4] | [5] | [6] | [7] | [8] | [9] | [10] | [11] | [12] | [18] | [13] | [14] | [15] | [16]
